# This is one part of a sample in which the strongest signals are shown more often than they occur.
# B1: PX14375A-pdi-503-28-503 (Parabacteroides distasonis) (protein)
# chain: PLGSPEAGDISEERQAFLRLTAVYSVMKDFRYTWSMQCFGDVLSNDATYSGSSNDAQTFTLLENYQYQADHTEILNKYRYSYQCINKANLFIRDMEMADDALFSKYDKEQMIGEAKFIRAYTYFELVKTFGGVPCYTGVLDLDHERLGRASVEEIYSVIEQDLNDAVSVLPKKSEVANYESSYAGRITKGAAIAMQTRIYLYEKKYDEVKKAFEKFQNECGGEYSLVAPEDYTWQFSLDGEHCSSSILEVNMYNSSTQSSYNVNNGNRHVLMSMPRNMTIGFGCAQPTQALADAYDAEGDVIRKKTTLLSTEEAIEIETAAKGDVAPVTDDRTGWYNRKLYLAPGQREENRGNNQPTNLRLIRLAEVYLNYAEACYFSGDIANAQKYLNEVRSHVNLAPKNHTGSQLFEDIMNERHLEFGMEGFRFFDVVRVGWGEKVFNGTKKAEFGAKTPFSAGAEVLPIPQTEIDISDGLITN
# Columns and labels:
# Experiment in all cases: glycan array binding signal (z-score within array); higher = stronger binding
# Settings in all cases: glycan notation: IUPAC condensed, linker removed
# [1] = target: Fuc(a1-2)Gal(b1-3)GalNAc(a1-3)[Fuc(a1-2)]Gal(b1-4)GlcNAc
# Summary of the method: (§1)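 Glycan array data were curated from 3228 arrays in the Consortium for Functional Glycomics database and kept only where the protein sequence was available. Glycan names were converted to IUPAC-condensed notation, and columns mapping to the same glycan were averaged. The binding signal is a within-array Z-score, averaged across arrays of the same protein sequence at different concentrations or buffers and across linkers. Negative Z-scores can be read as non-binding.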
# [2] = target: Fuc(a1-2)Gal(b1-3)[Fuc(a1-4)]GlcNAc(b1-2)Man(a1-3)[Fuc(a1-2)Gal(b1-3)[Fuc(a1-4)]GlcNAc(b1-2)Man(a1-3)]Man(b1-4)GlcNAc(b1-4)GlcNAc
# Summary of the method: as §1
# [3] = target: Fuc(a1-2)Gal(b1-4)GlcNAc(b1-2)[Fuc(a1-2)Gal(b1-4)GlcNAc(b1-4)]Man(a1-3)[Fuc(a1-2)Gal(b1-4)GlcNAc(b1-2)Man(a1-6)]Man(b1-4)GlcNAc(b1-4)GlcNAc
# Summary of the method: as §1
# [4] = target: Fuc(a1-2)Gal(b1-4)GlcNAc(b1-6)GalNAc
# Summary of the method: as §1
# [5] = target: Fuc(a1-2)Gal(b1-4)[Fuc(a1-3)]GlcNAc(b1-2)Man(a1-3)[Fuc(a1-2)Gal(b1-4)[Fuc(a1-3)]GlcNAc(b1-2)Man(a1-6)]Man(b1-4)GlcNAc(b1-4)[Fuc(a1-6)]GlcNAc
# Summary of the method: as §1
# [6] = target: Fuc(a1-2)Gal(b1-4)[Fuc(a1-3)]GlcNAc(b1-3)GalNAc
# Summary of the method: as §1
# [7] = target: Fuc(a1-2)Gal3S(b1-4)GlcNAc
# Summary of the method: as §1
# [8] = target: Fuc(a1-2)[Gal(a1-3)]Gal
# Summary of the method: as §1
# [9] = target: Fuc(a1-2)[Gal(a1-3)]Gal(b1-3)GlcNAc(b1-2)Man(a1-3)[Fuc(a1-2)[Gal(a1-3)]Gal(b1-3)GlcNAc(b1-2)Man(a1-6)]Man(b1-4)GlcNAc(b1-4)[Fuc(a1-6)]GlcNAc
# Summary of the method: as §1
# [10] = target: Fuc(a1-2)[Gal(a1-3)]Gal(b1-4)GlcNAc(b1-2)Man(a1-3)[Fuc(a1-2)[Gal(a1-3)]Gal(b1-4)GlcNAc(b1-2)Man(a1-6)]Man(b1-4)GlcNAc(b1-4)GlcNAc
# Summary of the method: as §1
# [11] = target: Fuc(a1-2)[GalNAc(a1-3)]Gal(b1-3)GlcNAc(b1-2)Man(a1-3)[Fuc(a1-2)[GalNAc(a1-3)]Gal(b1-3)GlcNAc(b1-2)Man(a1-6)]Man(b1-4)GlcNAc(b1-4)[Fuc(a1-6)]GlcNAc
# Summary of the method: as §1
# [12] = target: Fuc(a1-2)[GalNAc(a1-4)]Gal(b1-4)GlcNAc
# Summary of the method: as §1
# [13] = target: Fuc(a1-3)GlcNAc
# Summary of the method: as §1
# [14] = target: Fuc(a1-3)[Gal(b1-4)]GlcNAc(b1-6)GalNAc
# Summary of the method: as §1
# [15] = target: Fuc(a1-3)[Gal(b1-4)]GlcNAc6S
# Summary of the method: as §1
# [16] = target: Fuc(a1-3)[GalNAc(b1-4)]GlcNAc6S
# Summary of the method: as §1
# [17] = target: Gal(a1-3)Gal(b1-4)Glc
# Summary of the method: as §1
# [18] = target: Gal(a1-3)[Gal(a1-4)]Gal(b1-4)GlcNAc
# Summary of the method: as §1
# [19] = target: Gal(b1-3)GlcNAc(b1-2)Man
# Summary of the method: as §1
# [20] = target: Gal(b1-3)GlcNAc(b1-3)Gal(b1-4)Glc
# Summary of the method: as §1
# [21] = target: Gal(b1-4)Glc
# Summary of the method: as §1
# [22] = target: Gal(b1-4)GlcNAc(b1-3)Gal(b1-4)GlcNAc(b1-2)Man(a1-3)[Gal(b1-4)GlcNAc(b1-3)Gal(b1-4)GlcNAc(b1-2)Man(a1-6)]Man(b1-4)GlcNAc(b1-4)GlcNAc
# Summary of the method: as §1
# [23] = target: Gal(b1-4)GlcNAc(b1-3)Gal(b1-4)GlcNAc(b1-3)Gal(b1-4)GlcNAc(b1-2)Man(a1-3)[Gal(b1-4)GlcNAc(b1-3)Gal(b1-4)GlcNAc(b1-3)Gal(b1-4)GlcNAc(b1-2)Man(a1-6)]Man(b1-4)GlcNAc(b1-4)GlcNAc
# Summary of the method: as §1
# [24] = target: Gal3S(b1-4)Glc
# Summary of the method: as §1
# [25] = target: Gal3S4S(b1-4)GlcNAc
# Summary of the method: as §1
# [26] = target: GalNAc6S(b1-4)GlcNAc
# Summary of the method: as §1
# [27] = target: Glc(a1-6)Glc(a1-6)Glc
# Summary of the method: as §1
# [28] = target: GlcNAc(a1-4)Gal(b1-4)GalNAc
# Summary of the method: as §1
# [29] = target: GlcNAc(b1-2)[GlcNAc(b1-6)]Man(a1-6)[GlcNAc(b1-4)][GlcNAc(b1-2)Man(a1-3)]Man(b1-4)GlcNAc(b1-4)GlcNAc
# Summary of the method: as §1
# [30] = target: GlcNAc(b1-3)Gal(b1-4)GlcNAc(b1-3)Gal(b1-4)GlcNAc(b1-2)Man(a1-3)[GlcNAc(b1-3)Gal(b1-4)GlcNAc(b1-3)Gal(b1-4)GlcNAc(b1-2)Man(a1-6)]Man(b1-4)GlcNAc(b1-4)GlcNAc
# Summary of the method: as §1
# [31] = target: GlcNAc(b1-3)Gal(b1-4)GlcNAc(b1-3)Gal(b1-4)GlcNAc(b1-3)Gal(b1-4)GlcNAc(b1-2)[GlcNAc(b1-3)Gal(b1-4)GlcNAc(b1-3)Gal(b1-4)GlcNAc(b1-3)Gal(b1-4)GlcNAc(b1-6)]Man(a1-6)[GlcNAc(b1-3)Gal(b1-4)GlcNAc(b1-3)Gal(b1-4)GlcNAc(b1-3)Gal(b1-4)GlcNAc(b1-2)Man(a1-3)]Man(b1-4)GlcNAc(b1-4)[Fuc(a1-6)]GlcNAc
# Summary of the method: as §1
# [32] = target: GlcNAc(b1-4)[GlcNAc(b1-6)]GalNAc
# Summary of the method: as §1
# [33] = target: Kdn(a2-3)Gal(b1-3)GlcNAc
# Summary of the method: as §1
# [34] = target: Man(a1-2)Man(a1-3)[Man(a1-2)Man(a1-6)]Man(a1-6)[Man(a1-2)Man(a1-2)Man(a1-3)]Man
# Summary of the method: as §1
# [35] = target: Man(a1-2)Man(a1-6)[Man(a1-3)]Man(a1-6)[Man(a1-2)Man(a1-2)Man(a1-3)]Man
# Summary of the method: as §1
# [36] = target: Neu5Ac(a2-3)Gal(b1-4)GlcNAc(b1-3)Gal(b1-3)GlcNAc
# Summary of the method: as §1
# [37] = target: Neu5Ac(a2-3)Gal(b1-4)GlcNAc(b1-3)Gal(b1-4)GlcNAc
# Summary of the method: as §1
# [38] = target: Neu5Ac(a2-3)Gal(b1-4)GlcNAc(b1-3)Gal(b1-4)GlcNAc(b1-3)GalNAc
# Summary of the method: as §1
# [39] = target: Neu5Ac(a2-3)GalNAc
# Summary of the method: as §1
# [40] = target: Neu5Ac(a2-3)[GalNAc(b1-4)]Gal(b1-4)GlcNAc(b1-3)GalNAc
# Summary of the method: as §1
# [41] = target: Neu5Ac(a2-3)[Neu5Ac(a2-6)]GalNAc
# Summary of the method: as §1
# [42] = target: Neu5Ac(a2-6)Gal(b1-4)Glc
# Summary of the method: as §1
# [43] = target: Neu5Ac(a2-6)Gal(b1-4)GlcNAc(b1-2)Man(a1-6)Man(b1-4)GlcNAc(b1-4)GlcNAc
# Summary of the method: as §1
# [44] = target: Neu5Ac(a2-6)Gal(b1-4)GlcNAc(b1-2)Man(a1-6)[Gal(b1-4)GlcNAc(b1-2)Man(a1-3)]Man(b1-4)GlcNAc(b1-4)GlcNAc
# Summary of the method: as §1
# [45] = target: Neu5Ac(a2-6)Gal(b1-4)GlcNAc(b1-3)Gal(b1-4)GlcNAc(b1-2)Man(a1-3)[Neu5Ac(a2-6)Gal(b1-4)GlcNAc(b1-3)Gal(b1-4)GlcNAc(b1-2)Man(a1-6)]GalNAc
# Summary of the method: as §1
# [46] = target: Neu5Ac(a2-6)Gal(b1-4)GlcNAc(b1-3)Gal(b1-4)GlcNAc(b1-3)Gal(b1-4)GlcNAc
# Summary of the method: as §1
# [47] = target: Neu5Ac(a2-6)Gal(b1-4)GlcNAc(b1-3)Gal(b1-4)GlcNAc(b1-3)Gal(b1-4)GlcNAc(b1-2)Man(a1-3)[Neu5Ac(a2-6)Gal(b1-4)GlcNAc(b1-3)Gal(b1-4)GlcNAc(b1-3)Gal(b1-4)GlcNAc(b1-2)Man(a1-6)]GalNAc
# Summary of the method: as §1
# [48] = target: Neu5Ac(a2-6)Gal(b1-4)GlcNAc(b1-3)Gal(b1-4)GlcNAc(b1-6)[Gal(b1-3)]GalNAc
# Summary of the method: as §1
# [49] = target: Neu5Ac(a2-8)Neu5Ac(a2-3)Gal(b1-3)GalNAc(b1-4)[Neu5Ac(a2-3)]Gal(b1-4)Glc
# Summary of the method: as §1
# [50] = target: Neu5Ac(a2-8)Neu5Ac(a2-8)Neu5Ac
# Summary of the method: as §1
# [51] = target: Neu5Ac(a2-8)Neu5Gc(a2-3)Gal(b1-4)GlcNAc
# Summary of the method: as §1
# [52] = target: Neu5Gc(a2-8)Neu5Gc(a2-3)Gal(b1-4)GlcNAc
# Summary of the method: as §1
# [53] = target: Neu5Gc(a2-8)Neu5Gc(a2-3)Gal(b1-4)GlcNAc(b1-3)Gal(b1-4)GlcNAc
# Summary of the method: as §1
binder,measurement,setting,value
B1,glycan array binding signal (z-score),[1],-1
same,glycan array binding signal (z-score),[2],0.809
same,glycan array binding signal (z-score),[3],1.43
same,glycan array binding signal (z-score),[4],0.828
same,glycan array binding signal (z-score),[5],-0.25
same,glycan array binding signal (z-score),[6],-0.279
same,glycan array binding signal (z-score),[7],0.279
same,glycan array binding signal (z-score),[8],0.139
same,glycan array binding signal (z-score),[9],1.43
same,glycan array binding signal (z-score),[10],-0.223
same,glycan array binding signal (z-score),[11],-0.166
same,glycan array binding signal (z-score),[12],-0.304
same,glycan array binding signal (z-score),[13],-0.753
same,glycan array binding signal (z-score),[14],-0.205
same,glycan array binding signal (z-score),[15],0.08
same,glycan array binding signal (z-score),[16],0.949
same,glycan array binding signal (z-score),[17],-0.124
same,glycan array binding signal (z-score),[18],2.05
same,glycan array binding signal (z-score),[19],-0.555
same,glycan array binding signal (z-score),[20],10.3
same,glycan array binding signal (z-score),[21],-0.065
same,glycan array binding signal (z-score),[22],5.38
same,glycan array binding signal (z-score),[23],2.49
same,glycan array binding signal (z-score),[24],-0.196
same,glycan array binding signal (z-score),[25],-0.718
same,glycan array binding signal (z-score),[26],-0.507
same,glycan array binding signal (z-score),[27],-0.184
same,glycan array binding signal (z-score),[28],0.594
same,glycan array binding signal (z-score),[29],-0.508
same,glycan array binding signal (z-score),[30],1.59
same,glycan array binding signal (z-score),[31],0.489
same,glycan array binding signal (z-score),[32],2.82
same,glycan array binding signal (z-score),[33],-0.519
same,glycan array binding signal (z-score),[34],1.42
same,glycan array binding signal (z-score),[35],-0.437
same,glycan array binding signal (z-score),[36],-0.225
same,glycan array binding signal (z-score),[37],0.104
same,glycan array binding signal (z-score),[38],-0.442
same,glycan array binding signal (z-score),[39],-0.004
same,glycan array binding signal (z-score),[40],-1.13
same,glycan array binding signal (z-score),[41],0.006
same,glycan array binding signal (z-score),[42],-0.412
same,glycan array binding signal (z-score),[43],-0.882
same,glycan array binding signal (z-score),[44],-0.819
same,glycan array binding signal (z-score),[45],0.642
same,glycan array binding signal (z-score),[46],0.319
same,glycan array binding signal (z-score),[47],1.64
same,glycan array binding signal (z-score),[48],-0.493
same,glycan array binding signal (z-score),[49],-0.127
same,glycan array binding signal (z-score),[50],-0.278
same,glycan array binding signal (z-score),[51],13.2
same,glycan array binding signal (z-score),[52],-0.736
same,glycan array binding signal (z-score),[53],-0.755

# Reference: the supplement of paper PMC8728848
